Activity calls are given as the source filed them.
Columns and labels:
[1] = system: Human papillomavirus type 1a protein E7 (residues 44-93); experiment: small molecules binding HPV E7 44-93 – biochemical, small-molecule microarray, residues 44-93, 635 nm fluorescence, primary screen (AID 1108); conditions: fluorescence 635 nm, higher = more signal;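 note: E7 fragment applied at 1 µg/mL in TBST for 1 h at 4 C; score combines spot fluorescence with its signal to noise ratio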
[2] = hepatitis C replication reporter changes, two-sided – Huh7 cells, luciferase reporter, HCV replication inhibitor project, primary screen (AID 1109); conditions: Huh7 HCV replicon luciferase reporter, 48 h; higher = more signal;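 note: huh7 hepatoma cells harbouring a luciferase neomycin HCV replicon reporter; luciferase luminescence as measure of HCV replicon replication; test concentration not given here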
[3] = biological target: Left-right determination factor 2 (Homo sapiens) (UniProt O00292); experiment: small molecules binding LEFTY2 protein – biochemical, small-molecule microarray, 635 nm fluorescence scan, primary screen (AID 1110); conditions: higher = more signal
Left-right determination factor 2 (Homo sapiens), sequence (O00292 whole entry, looked up): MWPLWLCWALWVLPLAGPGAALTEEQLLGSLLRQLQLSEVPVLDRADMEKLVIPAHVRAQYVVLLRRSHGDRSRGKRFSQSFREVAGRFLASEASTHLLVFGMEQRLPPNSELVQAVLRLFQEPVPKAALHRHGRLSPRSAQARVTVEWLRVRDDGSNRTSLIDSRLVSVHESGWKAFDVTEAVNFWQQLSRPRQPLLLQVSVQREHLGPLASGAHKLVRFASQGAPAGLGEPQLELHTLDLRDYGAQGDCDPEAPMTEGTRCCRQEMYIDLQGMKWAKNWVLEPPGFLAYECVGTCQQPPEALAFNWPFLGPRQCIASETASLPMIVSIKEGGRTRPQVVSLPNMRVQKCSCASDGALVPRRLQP

[4] = biological target: Calmodulin-1 (Homo sapiens) (UniProt P0DP23); experiment: small molecules binding calmodulin-1 with EGTA – biochemical, small-molecule microarray, Cy5-labelled CALM1, profiling panel (AID 1111); conditions: Cy5-CALM1 binding fluorescence, higher = more signal;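 note: labelled calmodulin applied in Tris saline Tween buffer holding calcium plus EGTA and DTT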
[5] = biological target: Calmodulin-1 (Homo sapiens) (UniProt P0DP23); experiment: small molecules binding Ca-loaded calmodulin-1 – biochemical, small-molecule microarray, Cy5-labelled CALM1, plus calcium, artefact control for SMM control-protein annotation, profiling panel (AID 1112); conditions: Cy5-CALM1 binding fluorescence, higher = more signal;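 note: score merges spot fluorescence with signal to noise from triplicate slides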
[6] = probe aWnt5a binding to arrayed compounds – biochemical, biotinylated probe, 635/667 nm fluorescence, primary screen (AID 1113); conditions: small-molecule microarray, higher = more signal;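 note: score merges 667 nm fluorescence intensity with signal-to-noise per printed feature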
[7] = probe aShh binding to arrayed compounds – biochemical, biotinylated probe, 635/667 nm fluorescence, primary screen (AID 1114); conditions: small-molecule microarray, higher = more signal;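 note: probe is biotin-labelled aShh protein from a stem cell growth factor screen; measures binding of labelled protein to compounds printed on the slide; score merges feature fluorescence at 667 nm with signal-to-noise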
[8] = probe aNog binding to arrayed compounds – biochemical, biotinylated probe, 635/667 nm fluorescence, primary screen (AID 1115); conditions: small-molecule microarray, higher = more signal;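 note: probe is biotinylated aNog protein used at 0.15 µg/mL for 1 h at 4 C; z-score combines 667 nm fluorescence of each spot with its signal to noise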
[9] = biological target: Torsin-1A-interacting protein 1 (Homo sapiens) (UniProt Q5JTV8); experiment: compound microarray binding of lysate hLAP1 – cell lysate, small-molecule microarray, COS7 lysate, 635/667 nm fluorescence, primary screen (AID 1116); conditions: 635 nm fluorescence, higher = more signal
Torsin-1A-interacting protein 1 (Homo sapiens), sequence (Q5JTV8 whole entry, looked up): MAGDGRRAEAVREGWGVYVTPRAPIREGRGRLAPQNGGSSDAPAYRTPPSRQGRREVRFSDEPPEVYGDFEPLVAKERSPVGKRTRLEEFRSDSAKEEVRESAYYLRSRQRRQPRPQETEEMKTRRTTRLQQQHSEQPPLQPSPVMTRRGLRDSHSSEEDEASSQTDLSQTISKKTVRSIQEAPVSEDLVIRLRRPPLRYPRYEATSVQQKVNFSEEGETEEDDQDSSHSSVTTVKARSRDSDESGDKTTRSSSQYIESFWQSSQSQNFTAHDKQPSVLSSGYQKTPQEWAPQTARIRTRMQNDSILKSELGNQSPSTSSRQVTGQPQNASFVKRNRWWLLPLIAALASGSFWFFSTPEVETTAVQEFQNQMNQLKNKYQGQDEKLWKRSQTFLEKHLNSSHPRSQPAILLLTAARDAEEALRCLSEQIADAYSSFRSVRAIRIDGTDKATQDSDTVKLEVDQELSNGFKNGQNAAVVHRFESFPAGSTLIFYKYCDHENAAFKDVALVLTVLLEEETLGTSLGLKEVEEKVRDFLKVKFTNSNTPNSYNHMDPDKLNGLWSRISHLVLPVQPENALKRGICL

[10] = biological target: Alpha-bungarotoxin (Bungarus multicinctus) (UniProt P60615); experiment: compounds binding labelled alpha-BTX control protein – biochemical, small-molecule microarray, Alexa647 label, 635/667 nm fluorescence, artefact control for SMM control protein annotation, profiling panel (AID 1117); conditions: alpha-BTX-A647 binding fluorescence, higher = more signal
Alpha-bungarotoxin (Bungarus multicinctus), sequence (P60615 whole entry, looked up): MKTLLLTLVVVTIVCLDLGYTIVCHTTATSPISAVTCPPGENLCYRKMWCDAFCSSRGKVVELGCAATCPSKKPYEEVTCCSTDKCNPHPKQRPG

Albumin (Bos taurus) = Albumin (Bos taurus) (UniProt P02769); experiment: compounds binding labelled BSA control protein – biochemical, small-molecule microarray, Alexa647 label, 635/667 nm fluorescence, artefact control for SMM control protein annotation, profiling panel (AID 1118); conditions: BSA-A647 binding, fluorescence 635 nm, higher = more signal;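 note: score merges 667 nm emission intensity and signal-to-noise per printed compound spot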
Albumin (Bos taurus), sequence (P02769 whole entry, looked up): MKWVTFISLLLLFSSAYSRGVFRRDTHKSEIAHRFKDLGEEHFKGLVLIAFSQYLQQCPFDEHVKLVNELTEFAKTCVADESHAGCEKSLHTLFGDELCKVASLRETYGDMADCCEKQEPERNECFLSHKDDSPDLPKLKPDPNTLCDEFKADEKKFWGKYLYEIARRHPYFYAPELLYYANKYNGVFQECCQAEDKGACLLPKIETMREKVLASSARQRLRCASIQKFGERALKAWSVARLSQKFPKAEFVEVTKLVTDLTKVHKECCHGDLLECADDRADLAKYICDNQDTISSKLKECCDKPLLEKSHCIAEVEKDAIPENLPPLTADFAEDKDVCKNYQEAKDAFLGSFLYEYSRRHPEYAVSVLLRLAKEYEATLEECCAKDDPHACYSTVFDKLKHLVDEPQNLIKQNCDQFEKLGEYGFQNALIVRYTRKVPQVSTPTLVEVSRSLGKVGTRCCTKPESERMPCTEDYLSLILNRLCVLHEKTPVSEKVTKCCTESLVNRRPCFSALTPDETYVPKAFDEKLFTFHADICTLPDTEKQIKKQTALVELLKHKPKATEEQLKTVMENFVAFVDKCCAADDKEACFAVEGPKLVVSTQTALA

[11] = probe aXIP binding to arrayed compounds – biochemical, NeuroSMM set, 635/667 nm fluorescence, primary screen (AID 1119); conditions: small-molecule microarray, higher = more signal, called active from +8 up or from −8 down;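 note: probe is the protein aXip251-270 applied at 1 µg/mL to compound-printed slides; binding of probe to printed compounds measured as 667 nm fluorescence plus signal to noise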
[12] = probe aNOTCH3 binding on compound microarray – biochemical, small-molecule microarray, 635/667 nm fluorescence, primary screen (AID 1120); conditions: higher = more signal;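 note: probe is a biotin-tagged antibody raised against NOTCH3 rather than NOTCH3 protein; score merges spot fluorescence near 667 nm with spot signal to noise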
[13] = probe aNOTCH2 binding on compound microarray – biochemical, small-molecule microarray, 635/667 nm fluorescence, primary screen (AID 1121); conditions: higher = more signal;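 note: score merges feature fluorescence read at 667 nm with its signal to noise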
[14] = biological target: Carbonic anhydrase 2 (Homo sapiens) (UniProt P00918); experiment: compounds binding carbonic anhydrase 2 – biochemical, small-molecule microarray, Alexa647-labelled CAII, profiling panel (AID 1122); conditions: CAII-A647 binding fluorescence, higher = more signal
[15] = COS7 lysate on small-molecule microarray, probe aHis, 635 nm (AID 1123); conditions: COS7 cell lysate, fluorescence, higher = more signal;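 note: z-score combines 667nm fluorescence intensity with signal-to-noise per printed compound spot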
[16] = probe aLAP1 signal on lysate-treated microarray – cell lysate, small-molecule microarray, COS7 lysate, primary screen (AID 1124); conditions: probe aLAP1, fluorescence, higher = more signal;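 note: lysate comes from COS7 cells expressing LAP1 and is applied at 0.3 µg/mL; score merges spot fluorescence near 667 nm with signal-to-noise over triplicate slides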
Sam68 (KHDRBS1) = experiment: compounds binding KHDRBS1 protein – biochemical, small-molecule microarray, 635 nm fluorescence, primary screen (AID 1125); conditions: higher = more signal;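 note: score merges 667 nm channel intensity with signal to noise over triplicate slides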
[17] = system: Chordin-like protein 2 (CHRDL2); experiment: compounds binding chordin-like 2 – biochemical, small-molecule microarray, 635 nm fluorescence, primary screen (AID 1126); conditions: fluorescence 635 nm, higher = more signal;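 note: printed compound slides probed with Chrdl2 protein at 4 µg/mL for 1 h at 4 C; score merges 667 nm emission intensity with signal to noise over three replicate slides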
[18] = biological target: Concanavalin-A (Canavalia ensiformis) (UniProt P02866); experiment: compounds binding concanavalin A lectin – biochemical, small-molecule microarray, Alexa647 label, 635 nm, artefact control for SMM control protein annotation, primary screen (AID 1127); conditions: ConA-A647 binding fluorescence, higher = more signal;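 note: z combines 667 nm emission intensity with signal-to-noise across three replicate slides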
Concanavalin-A (Canavalia ensiformis), sequence (P02866 whole entry, looked up): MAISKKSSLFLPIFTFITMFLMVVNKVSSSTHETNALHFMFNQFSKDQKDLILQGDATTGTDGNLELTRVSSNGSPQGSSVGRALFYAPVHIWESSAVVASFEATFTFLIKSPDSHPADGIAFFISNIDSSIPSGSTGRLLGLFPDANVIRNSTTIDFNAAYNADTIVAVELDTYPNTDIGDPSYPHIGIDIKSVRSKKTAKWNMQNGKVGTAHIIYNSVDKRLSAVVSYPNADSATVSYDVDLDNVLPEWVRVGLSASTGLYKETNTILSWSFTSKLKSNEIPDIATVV

Structure (SMILES) | composite z-score [1] | z-score [2] | composite z-score [3] | composite z-score [4] | composite z-score [5] | composite z-score [6] | composite z-score [7] | composite z-score [8] | composite z-score [9] | composite z-score [10] | composite z-score (Albumin (Bos taurus)) | composite Z-score [11] | composite z-score [12] | composite z-score [13] | composite z-score [14] | composite z-score [15] | composite z-score [16] | composite z-score (Sam68 (KHDRBS1)) | composite z-score [17] | composite z-score [18]
COC(=O)C(CC#Cc1ccc2c(c1)[C@]1(C(=O)N2)[C@H](C(N)=O)[C@H]2C(=O)O[C@H](c3ccccc3)[C@H](c3ccccc3)N2[C@@H]1c1ccccc1OCCO)C(=O)OC | 1.47 | -3.34 | 0.205 | 0.534 | 0.237 | -0.0721 | -0.291 | -0.0604 | 1.87 | 1.19 | 0.398 | -0.363 (inactive) | -0.248 | -0.124 | 0.434 | 2.34 | 0.782 | 1.13 | -0.0393 | 1.12
CCCC[C@@H](O)C1=C(C)Cn2c(=O)n(-c3ccccc3)c(=O)n2[C@H]1CO | -0.867 | 0.384 | 0.0031 | -0.737 | -0.122 | -0.117 | -0.221 | 0.115 | 0.105 | -0.409 | 0.138 | -0.301 (inactive) | -0.0647 | -0.219 | -0.313 | 0.332 | -0.0242 | -0.92 | 0.24 | -0.827
C=CC[C@H](O)c1ccc(O)c2ccccc12 | 0.7 | -2.04 | 0.685 | -0.536 | -1.32 | -0.0521 | 0.151 | -0.158 | 0.655 | 1.23 | -0.491 | 0.579 (inactive) | 0.037 | -0.0904 | 0.421 | 1.63 | 0.0233 | 1.06 | 1.4 | 0.79
COCCOC(=O)N1C(=O)[C@@]2(c3cc(C#CCC(C(=O)OC)C(=O)OC)ccc31)[C@H](C(=O)N1CCc3cc(OC)c(OC)cc3C1)[C@H]1C(=O)O[C@H](c3ccccc3)[C@H](c3ccccc3)N1[C@@H]2c1ccccc1OCCO | 1.36 | -1.61 | 1.07 | 0.965 | -0.226 | -0.0125 | 1.57 | -0.512 | 1.03 | 0.774 | 0.329 | -0.331 (inactive) | 0.182 | -0.106 | 0.401 | 0.977 | 0.75 | 1.3 | 0.854 | 1.14
COc1ccc([Si](C)(C)[C@H]2[C@H](CC(=O)N3CCC[C@H]3CO)O[C@@]3(C(=O)N(C)c4ccccc43)[C@@H]2C)cc1 | 0.442 | -0.812 | 0.239 | -0.13 | 0.297 | -0.0721 | -0.0368 | -0.0094 | 1.13 | 0.557 | 0.728 | 1.38 (inactive) | 0.103 | -0.103 | 0.487 | 0.459 | 0.378 | 0.646 | 0.808 | 0.119
COCCOC(=O)N1C(=O)[C@@]2(c3cc(C#CCNC(N)=O)ccc31)[C@H](C(=O)N1CCN(c3ncccn3)CC1)[C@H]1C(=O)O[C@H](c3ccccc3)[C@H](c3ccccc3)N1[C@@H]2c1ccc(O)cc1 | -0.381 | 0.894 | -1.67 | -0.777 | -0.686 | -0.408 | -0.461 | -0.294 | -0.92 | 0.165 | 0.526 | -0.453 (inactive) | -0.457 | -0.292 | 0.371 | -0.864 | 0.555 | -0.396 | -0.956 | -0.785
Cc1c(NC(=O)/C(C#N)=C/C=C/c2ccc([N+](=O)[O-])cc2)c(=O)n(-c2ccccc2)n1C | 0.572 | -1.71 | 0.328 | 1.97 | 0.72 | -0.0792 | -0.0769 | 0.457 | 1.37 | 1.13 | 0.974 | 0.947 (inactive) | 0.144 | 0.0966 | 0.584 | 2.23 | 0.82 | 1.3 | 0.0495 | 1.04
CN(C)C(=O)[C@]1(CCS(=O)(=O)c2ccccc2)N=C(c2ccc(OCCCO)cc2)O[C@@H]1c1ccccc1CN=[N+]=[N-] | 0.924 | -2.39 | -0.0755 | 1.98 | 0.68 | 0.0215 | -0.0891 | 0.463 | 1.48 | 1.71 | 0.955 | 0.581 (inactive) | 0.0743 | 0.139 | 0.73 | 2.78 | 0.766 | 1.3 | -0.109 | 1.17
O=C1O[C@@H](c2ccccc2)[C@@H](c2ccccc2)N2[C@@H](c3ccc(OCCO)cc3)[C@]3(C(=O)Nc4ccc(C#CC5=CCCCC5)cc43)[C@@H](C(=O)Nc3nc4ccccc4s3)[C@H]12 | 0.597 | -1.88 | -0.005 | 0.516 | -0.188 | 0.0243 | -0.708 | 0.704 | 0.0065 | 0.4 | -0.01 | 0.159 (inactive) | 0.674 | -0.42 | 0.303 | 1.14 | -0.142 | 1.28 | 0.163 | 1.07
COc1ccc([Si](C)(C)[C@H]2[C@H](CC(=O)N(CCO)Cc3ccccc3)O[C@@]3(C(=O)N(Cc4cccc(N5CCCCC5=O)c4)c4ccccc43)[C@@H]2C)cc1 | 0.558 | -4.06 | 0.384 | -0.0075 | 0.117 | -0.147 | 0.235 | -0.0863 | -0.0746 | 0.595 | 0.124 | 1.12 (inactive) | 0.401 | -0.131 | 0.235 | 0.681 | 0.825 | 0.732 | 0.877 | 0.72
COc1ccc([Si](C)(C)[C@@H]2[C@@H](CC(=O)N3CCC[C@H]3CO)O[C@]3(C(=O)N(Cc4cccc(N5C(=O)c6cccc7cccc5c67)c4)c4ccccc43)[C@H]2C)cc1 | 1.29 | -2.11 | 0.456 | 1.15 | -0.226 | -0.108 | -0.0793 | -0.458 | 2.23 | 0.669 | 0.601 | 0.681 (inactive) | -0.0701 | -0.166 | 0.394 | 0.386 | 0.104 | 0.905 | 0.568 | 1.13
